Reference: PubChem BioAssay (EPA / NIEHS)
Several values for one entry are separate records, joined by “and”; a condition that tells them apart may be missing. Equal entries are not always repeated. Results filed as inconclusive are left out. More than one record can exist for a structure, and the calls need not agree. Activity calls are given as the source filed them. Rule for the calls, unless noted: active = hit-call score of the fitted dose curve at least 0.9, where 1 is the maximum; inactive = score below 0.9.

Key:
[1] = read-out: Interleukin-8 (IL8), CXCL8 (gene 3576); test: BSK_3C_IL8: BioMAP Diversity Plus: 3C Assay for Interleukin-8 (IL8) Biomarker Activity (AID 2283020); settings: primary human endothelial cells (HUVEC); actives raise or lower the signal
Method in brief: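 Human vascular endothelial cells (umbilical vein) in the 3C system; IL-8 level detected by ELISA at 24 h post-dose, with DMSO as baseline.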

[2] = read-out: Monokine induced gamma interferon (MIG), CXCL9 (gene 4283); test: BSK_3C_MIG: BioMAP Diversity Plus: 3C Assay for Monokine induced gamma interferon (MIG) Biomarker Activity (AID 2283021); settings: primary human endothelial cells (HUVEC); actives raise or lower the signal;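 for AC50: MIG protein level measured by immunoassay in the treated endothelial cultures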
Method in brief: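 After 24 h of treatment, human umbilical vein endothelial cultures (3C system) had their MIG biomarker level determined by ELISA, with DMSO serving as negative control.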

[3] = molecular target: human Vitamin D Receptor (VDR), VDR (gene 7421) (UniProt P11473); test: ATG_VDR_TRANS: Attagene TRANS-FACTORIAL HepG2 Assay for human Vitamin D Receptor (VDR) (AID 2283022; active = hit-call score of the fitted dose curve at least 0.9, where 1 is the maximum)
Sequence of human Vitamin D Receptor (VDR), VDR (gene 7421) (P11473 whole entry, looked up, the tested form may be a part): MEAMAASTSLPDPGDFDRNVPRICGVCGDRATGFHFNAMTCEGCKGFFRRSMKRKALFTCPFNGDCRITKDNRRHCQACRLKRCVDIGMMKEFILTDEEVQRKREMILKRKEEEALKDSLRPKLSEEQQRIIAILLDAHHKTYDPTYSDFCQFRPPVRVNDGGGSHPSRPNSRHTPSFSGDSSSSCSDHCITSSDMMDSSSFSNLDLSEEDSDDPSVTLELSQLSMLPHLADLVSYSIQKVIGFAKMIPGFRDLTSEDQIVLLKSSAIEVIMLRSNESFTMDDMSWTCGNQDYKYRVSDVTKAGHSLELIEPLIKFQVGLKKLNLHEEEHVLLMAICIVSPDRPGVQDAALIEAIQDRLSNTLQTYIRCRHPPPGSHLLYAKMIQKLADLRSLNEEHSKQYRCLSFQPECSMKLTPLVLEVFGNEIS
Method in brief: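 Steps: transfect HepG2 with GAL4-UAS-driven reporter constructs; dose compounds 24 h; isolate RNA, reverse-transcribe, PCR-amplify with 6-FAM-labelled primer extension and HpaI digestion; quantify fragments by capillary electrophoresis relative to DMSO.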

[4] = BSK_3C_SRB: Viability Assessment in the BioMAP Diversity Plus: 3C Assay (AID 2283023); settings: primary human endothelial cells (HUVEC);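 note: cells read 24 h after compound dosing; fitted both ways against DMSO so a hit may be signal rise or drop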
Method in brief: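 Absorbance at 560 nm of sulforhodamine B-stained (0.1%) total protein served as a cytotoxicity readout in human umbilical vein endothelial cells, 24 h after chemical treatment. Signal was fitted bidirectionally relative to DMSO.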

[5] = read-out: Matrix Metallopeptidase 1 (MMP1), MMP1 (gene 4312); test: BSK_BE3C_MMP1: BioMAP Diversity Plus: BE3C Assay for Matrix Metallopeptidase 1 (MMP1) Biomarker Activity (AID 2283024); settings: primary human bronchial epithelial cells; actives raise or lower the signal
Method in brief: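 Dose cells, wait 24 h, run MMP1 ELISA; cells are human bronchial epithelial primaries. Both increases and decreases relative to DMSO counted.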

[6] = read-out: Pselectin, SELP (gene 6403); test: BSK_4H_Pselectin: BioMAP Diversity Plus: 4H Assay for Pselectin Biomarker Activity (AID 2283026); settings: primary human endothelial cells (HUVEC); actives raise or lower the signal
Method in brief: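 Human vascular endothelium from umbilical vein; P-selectin measured by ELISA at 24 h post-dose, with cytotoxicity checked by sulforhodamine B total-protein staining in parallel cultures (0.1% SRB after 10% TCA fixation, read at 560 nm).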

[7] = BSK_4H_SRB: Viability Assessment in the BioMAP Diversity Plus: 4H Assay (AID 2283027); settings: primary human endothelial cells (HUVEC);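 note: cells exposed to compound for 24 h before staining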;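 for AC50: curves fitted both ways versus DMSO so AC50 may be loss or gain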
Method in brief: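 Human umbilical vein endothelial cells were dosed with chemical and, after 24 h, fixed with 10% TCA, stained with 0.1% sulforhodamine B, and read at 560 nm to give total protein as a cytotoxicity measure. Bidirectional fitting relative to DMSO control.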

[8] = BSK_BE3C_SRB: Viability Assessment in the BioMAP Diversity Plus: BE3C Assay (AID 2283028); settings: primary human bronchial epithelial cells;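 note: measured 24 h after chemical dosing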;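 for AC50: fitted both ways so AC50 may mark signal gain or loss versus DMSO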
Method in brief: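 Cells (human bronchial epithelial, primary) are treated with chemicals, and after 24 h the parallel cultures are fixed in 10% TCA. These are then stained with 0.1% SRB and read at 560 nm. Gain or loss of signal is fitted relative to DMSO.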

[9] = read-out: Thrombomodulin, THBD (gene 7056); test: BSK_3C_Thrombomodulin: BioMAP Diversity Plus: 3C Assay for Thrombomodulin Biomarker Activity (AID 2283029); settings: primary human endothelial cells (HUVEC); actives raise or lower the signal
Method in brief: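 Thrombomodulin ELISA, human primary HUVEC, 24 h post-dose; data fitted in both directions relative to DMSO.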

[10] = BSK_3C_Vis: BioMAP Diversity Plus: 3C Assay for Morphology Visualization (AID 2283025); settings: primary human endothelial cells (HUVEC);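 note: fitted both ways so gain or loss versus DMSO counts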;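 for AC50: light microscopy image of cell morphology used as background control; cells imaged 24 h after dosing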
Method in brief: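 Endothelial cells from human umbilical vein were treated with test chemicals for 24 h and inspected by light microscopy for changes in cell conformation.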

Measured: AC50

O=C(O)C(F)(F)C(F)(F)C(F)F
not listed: [10]
inactive: all other assays above

O=C(O)C=C(C(F)(F)F)C(F)(F)F
active: [6] 22.4 µM and 21.1 µM
not listed: [10]
inactive: all other assays above

O=C(O)C(F)(F)C(F)(F)C(F)(F)C(F)(F)F
active: [9] 31200 nM
inactive: [1] | [2] | [3] | [4] | [5] | [6] | [7] | [8] | [9]

O=C(O)C(F)(F)C(F)(F)C(F)(F)C(F)(F)C(F)(F)C(F)(F)C(F)(F)C(F)(F)C(F)(F)C(F)(F)C(F)(F)C(F)(F)F
inactive: [2] | [3] | [4] | [5] | [6] | [8] | [9]
active: [1] 23.6 µM and 8.82 µM | [7] 21.7 µM and 18 µM | [9] 928 nM

CCCCCCCOC(=O)c1ccccc1C(=O)OCCCCCCC
not listed: [3]
inactive: all other assays above

C=C(C)C(=O)OCC(F)(F)C(F)(F)C(F)(F)F
not listed: [10]
inactive: all other assays above

COC(=O)CCC(F)(F)C(F)(F)C(F)(F)C(F)(F)F
not listed: [10]
inactive: all other assays above

O=C(O)C(F)(F)C(F)(F)C(F)(F)F
not listed: [10]
inactive: all other assays above

CCO[Si](CCC(F)(F)C(F)(F)C(F)(F)C(F)(F)C(F)(F)C(F)(F)F)(OCC)OCC
active: [9] 638 nM
inactive: [1] | [2] | [3] | [4] | [5] | [6] | [7] | [8] | [9]

O=C(O)C(F)(F)C(F)(F)C(F)(F)C(F)(F)C(F)(F)C(F)(F)C(F)(F)C(F)(F)C(F)(F)C(F)F
active: [4] 47.3 µM and 49.5 µM | [7] 48.6 µM and 45.8 µM | [8] 21 µM and 20.7 µM | [9] 49.3 µM and 46.1 µM
inactive: [1] | [2] | [5] | [6]

OCCCC(F)(F)C(F)(F)C(F)(F)F
not listed: [10]
inactive: all other assays above

CS(C)(=O)=O
not listed: [3]
inactive: all other assays above

FC(F)(F)C(F)(F)C(F)(F)C(F)(F)C(F)(F)CCI
active: [5] 30 µM and 19.5 µM
not listed: [10]
inactive: all other assays above

OCC(F)(F)C(F)(F)C(F)(F)C(F)F
not listed: [10]
inactive: all other assays above

CCCCCCOC(=O)c1ccccc1O
active: [1] 41.7 µM and 44.8 µM | [2] 41.2 µM and 40.8 µM | [4] 39.5 µM and 43.2 µM | [6] 40.7 µM and 41.9 µM | [7] 44.2 µM and 42.6 µM
inactive: [3] | [5] | [8] | [9]

C=C(C)C(=O)OCCC(F)(F)C(F)(F)C(F)(F)C(F)(F)C(F)(C(F)(F)F)C(F)(F)F
not listed: [10]
inactive: all other assays above

CCN(CC)c1ccc2c(C)cc(=O)oc2c1
active: [10] 37.5 µM
not listed: [3]
inactive: all other assays above

FC(F)(F)C(F)(F)C(F)(F)C(F)(F)C(F)(F)C(F)(F)C(F)(F)C(F)(F)F
not listed: [10]
inactive: all other assays above

C=CC(=O)OCC(F)(F)C(F)(F)C(F)(F)C(F)(F)C(F)(F)C(F)(F)C(F)(F)F
not listed: [10]
inactive: all other assays above
